This is part of a sample that, as a whole, favours compounds with a hit. Of some 83,000 tested, about 20% had one in any assay.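 For each line, cells grew in 96-well plates with the test compound present at a single concentration for 48 hours.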 The source made the active and inactive calls. The calls were made as follows: active = growth percent below 10; inactive = the rest.

The assay concerns MDA-MB-468 breast. Put plainly: NCI-60 one-dose screen, 48 h (100 = growth as untreated, 0 = no growth, -100 = all killed). Conditions: 10 µM unless noted.
Turning to `NS(=O)(=O)c1ccc(N2N=C(c3cccs3)CC2c2ccccc2O)cc1` (stereo not drawn), the growth is 21.1% (inactive). In the case of `O=C(CCCCCCN1CC(=O)N2[C@@H](c3ccc(Cl)s3)c3[nH]c4ccccc4c3C[C@H]2C1=O)NO` it was 30.7% (inactive).

With `Cc1ccc2c(c1)C(=O)CCS2`, the growth is 111% (inactive).
